Data taken from PubChem BioAssay AID686928 (Broad Institute, 2013).
Measured potencies and affinities stand elsewhere. Active and inactive are the calls of the source. No rule for the calls is given here.

Assay: human cervical cancer cell viability loss – 24 h, plate reader, dry powder, cytotoxicity control, dose response (AID 686928)
Details: HeLa cytotoxicity; series mostly up to 80 µM; activity change, negative = cytotoxicity: at the top concentration

Row | Structure (SMILES) | activity change, negative = cytotoxicity
1 | O=C(Nc1nnc(-c2cccc(Cl)c2)o1)C1CCCCC1 | -0.512% (inactive)
2 | O=C(Cc1ccc(-c2ccccc2)cc1)NC1CCC1 | 3.35% [at 100 µM] (inactive)
3 | COc1ccc2cc3c(NC(=O)c4ccco4)nn(C)c3nc2c1 | -34.2% [at 100 µM] (inactive)
4 | O=C(Nc1nnc(-c2ccncc2)o1)C1CCC1 | 2.42% [at 100 µM] (inactive)
5 | CCC(C)(C)C(=O)Nc1nnc(-c2ccc3c(c2)OCCO3)o1 | -17.3% (inactive)
6 | Cc1ccc2cc3c(NC(=O)c4ccoc4)nn(C)c3nc2c1 | -3.71% (inactive)
7 | Cc1ccc2cc3c(NC(=O)c4cccs4)nn(C)c3nc2c1 | -31.7% (inactive)
8 | O=c1[nH]cnc2ccccc12 | -6.67% (inactive)
9 | O=C(Nc1nnc(-c2cccnc2)o1)C1CCC1 | 10.1% [at 100 µM] (inactive)
10 | O=C(CSc1nc2c(c(=O)[nH]1)CCCC2)NC1CCCCC1 | 1.91% (inactive)
11 | Cn1cnc(=O)c2ccccc21 | 11.9% (inactive)
12 | O=c1ncn(-c2ccc(Cl)cc2)c2ccccc12 | 2.74% (inactive)
13 | Cn1nc(NC(=O)c2ccco2)c2cc3ccccc3nc21 | -0.497% (inactive)
14 | COC(=O)c1ccccc1Nc1cccc(Cl)c1 | -12.2% (inactive)
15 | O=C(CC1CCCCC1)Nc1nnc(-c2cccnc2)o1 | 13% (inactive)
16 | Cc1cc(F)c2cc3c(NC(=O)c4ccco4)nn(C)c3nc2c1 | 2.86% [at 100 µM] (inactive)
17 | CC(C)(C)OC(=O)N1CCC(C(=O)Nc2nnc(-c3ccc4c(c3)OCCO4)o2)CC1 | 5.35% [at 100 µM] (inactive)
18 | COc1ccc2c(=O)ncn(-c3cccc(Cl)c3)c2c1 | -1.88% (inactive)
19 | CCc1ccc2cc3c(NC(=O)c4ccco4)nn(C)c3nc2c1 | -37.8% (inactive)

Row | Structure (SMILES) | activity change, negative = cytotoxicity
20 | CCc1nc(=O)c2ccccc2n1-c1cccc(Cl)c1 | -1.68% (inactive)
21 | O=c1ncn(-c2ccc(F)c(Cl)c2)c2ccccc12 | 0.53% (inactive)
22 | Cn1ccc(NC(=O)c2ccco2)n1 | 7.83% [at 100 µM] (inactive)
23 | COc1ccc(-c2nnc(NC(=O)C3CCCCC3)o2)cc1 | -9.23% [at 100 µM] (inactive)
24 | O=C(Nc1nnc(-c2cccnc2)o1)C1CCCCC1 | 5.91% [at 100 µM] (inactive)
25 | Cc1ccc2cc3c(NC(=O)c4cc5ccccc5o4)nn(C)c3nc2c1 | -46.2% [at 100 µM] (inactive)
26 | O=c1ncn(Cc2ccc(Cl)cc2)c2ccccc12 | -6.39% (inactive)
27 | COc1ccccc1-c1nnc(NC(=O)C2CCCCC2)o1 | -5.13% [at 100 µM] (inactive)
28 | NC(=O)c1ccccc1Nc1cccc(Cl)c1 | -29.1% (inactive)
29 | O=c1nc(-c2ccccc2)n(-c2cccc(Cl)c2)c2ccccc12 | 0.608% (inactive)
30 | Cc1nc(=O)c2ccccc2n1-c1cccc(Cl)c1 | 1.96% (inactive)
31 | CN1CCC(C(=O)Nc2nnc(-c3ccc4c(c3)OCCO4)o2)CC1 | 8.1% [at 100 µM] (inactive)
32 | Cc1ccc2c(=O)ncn(-c3cccc(Cl)c3)c2c1 | 2.63% (inactive)
33 | c1ccc(CNc2nnc(-c3ccc4c(c3)OCCO4)o2)cc1 | 8.88% [at 100 µM] (inactive)
34 | O=c1ncn(-c2ccccc2)c2ccccc12 | 4.02% (inactive)
35 | COc1cccc(-n2cnc(=O)c3ccccc32)c1 | -1.94% (inactive)
36 | CN(C)/C=N/c1nnc(-c2ccc3c(c2)OCCO3)o1 | -5.9% [at 100 µM] (inactive)
37 | NC(=O)c1ccccc1Nc1ccccc1 | -4.82% (inactive)
38 | O=C(Nc1nnc(-c2ccc3c(c2)CCCC3)o1)C1CCC1 | -27% (inactive)
